# According to PubChem BioAssay (NCI):
# Compounds without any hit were thinned out: in the full panel of roughly 83,000, 20% have a hit.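 Growth was measured after 48 h exposure to one concentration of compound in 96-well plates. Values under 10 count as active.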 Unmarked numbers belong to inactive results. Activity calls are given as the source filed them.
# Tests used:
# Assay in all cases: NCI-60 one-dose screen, 48 h (100 = growth as untreated, 0 = no growth, -100 = all killed)
# Conditions in all cases: 10 µM unless noted
# SR leukemia = test system: SR leukemia
# RPMI-8226 leukemia = test system: RPMI-8226 leukemia
# OVCAR-8 ovarian = test system: OVCAR-8 ovarian
# OVCAR-5 ovarian = test system: OVCAR-5 ovarian
# OVCAR-4 ovarian = test system: OVCAR-4 ovarian
# SK-OV-3 ovarian = test system: SK-OV-3 ovarian
# IGROV1 ovarian = test system: IGROV1 ovarian
# OVCAR-3 ovarian = test system: OVCAR-3 ovarian
# HS 578T breast = test system: HS 578T breast
# NCI/ADR-RES ovarian = test system: NCI/ADR-RES ovarian
# T-47D breast = test system: T-47D breast
# BT-549 breast = test system: BT-549 breast
# MDA-MB-435 melanoma = test system: MDA-MB-435 melanoma
# SW-620 colon = test system: SW-620 colon
# MCF7 breast = test system: MCF7 breast
# HCT-116 colon = test system: HCT-116 colon
# HCC-2998 colon = test system: HCC-2998 colon
# KM12 colon = test system: KM12 colon
Compound,growth (SR leukemia),growth (RPMI-8226 leukemia) [%],growth (OVCAR-8 ovarian) [%],growth (OVCAR-5 ovarian) [%],growth (OVCAR-4 ovarian) [%],growth (SK-OV-3 ovarian) [%],growth (IGROV1 ovarian) [%],growth (OVCAR-3 ovarian),growth (HS 578T breast),growth (NCI/ADR-RES ovarian) [%],growth (T-47D breast) [%],growth (BT-549 breast) [%],growth (MDA-MB-435 melanoma),growth (SW-620 colon) [%],growth (MCF7 breast) [%],growth (HCT-116 colon) [%],growth (HCC-2998 colon) [%],growth (KM12 colon) [%]
C=CC(C)C(C)(C)O (centres undefined),97.6%,109,108,98.7,113,106,102,102%,96.3%,98.3,89.2,97.3,102%,101,101,93.9,106,101
NC(=O)OCCO,94.5%,104,104,107,109,105,108,102%,99.2%,105,94.4,94.9,111%,106,92.9,90.6,97.9,98.7
CCOC(=O)Nc1nccs1,110%,100,104,110,109,99.9,97.2,109%,98.7%,112,94.8,101,111%,110,101,104,118,107
COc1ccc(/C=N/NC(=O)COCC(=O)N/N=C/c2ccc(OC)cc2)cc1,96.7%,101,104,108,90.5,108,110,108%,114%,112,104,118,98.2%,108,95.9,111,111,107
COc1ccc(C(=O)/C(=N/Nc2ccccc2)c2ccc(OC)cc2)cc1,86%,92.9,115,94.2,87.2,104,91.5,103%,102%,97.5,87,103,94.1%,93.5,95.2,78.5,95.2,90
Nc1nc(N)nc(N2CCCCC2)n1,97.9%,101,105,102,111,106,96,105%,97.3%,110,101,106,115%,106,104,106,106,101
O=C(CCCl)OCCOc1ccccc1,94.5%,53.6,102,109,102,100,104,104%,98.8%,106,96,116,110%,107,92.1,118,108,102
CCOC(=O)C(=O)CC(=O)c1ccccc1,79.7%,98.4,101,95.1,104,111,93.3,106%,106%,93.1,105,109,106%,98.4,96.7,97.9,101,96.3
O=S(=O)(O)C(C(I)I)S(=O)(=O)O,101%,114,101,114,107,106,114,105%,93.7%,113,118,118,104%,105,98.9,107,101,103
CN1CCCN(C(c2ccccc2)c2ccc(Br)cc2)CC1 (centres undefined),4.87% (active),84.1,93.9,92.6,84.7,81.5,78.6,69.9%,42.4%,79.1,103,63.3,-29.3% (active),49.6,37.5,21.4,95.9,63.9
CCCCCCCCNC(=O)C(C)C,102%,99.1,109,97.9,96.9,105,107,109%,97.1%,117,95.2,107,102%,93.4,92,92.7,115,102
COc1cc(OC)c(NC(=O)C(Sc2nc(C)cc(C)c2C#N)c2ccccc2)cc1Cl (centres undefined),98.4%,119,88.6,106,105,85.3,93.4,113%,86.7%,96.9,95.9,81.7,105%,107,95.5,86.7,111,96.4
Nc1cc(N)ncn1,93.9%,105,116,96.5,99,125,101,112%,96.2%,97.6,112,101,102%,104,99.7,99.1,99.6,101
C/C(O)=C(/C=N/C(=S)Nc1ccccc1)C(=O)Nc1ccccc1C,91.7%,103,96.3,117,83,101,105,105%,94.8%,103,79.6,107,111%,106,94.9,109,109,100
C=COC(=O)C(C)(C)C,91.2%,99.2,107,106,108,107,96.7,107%,101%,101,93.8,89,101%,98.4,96,109,94.1,107
COc1cc(C(=O)O)c(O)c(C(C)(C)C)c1,119%,106,104,99.2,109,103,107,104%,105%,106,103,105,104%,106,97.4,101,96.7,104
O=C1C=Cc2ccccc2/C1=C/c1[nH]c(=O)[nH]c1O,33%,87.3,45.4,86.7,41,32.8,33.2,-32.3% (active),-6.84% (active),67.8,39.6,20.6,-6.05% (active),22,12.9,17.2,54.1,40.2
CC1CCC(C(C)(C)[N+](C)(C)C)CC1 (centres undefined),94%,102,100,104,98.9,102,115,107%,100%,107,98.8,92.6,108%,105,94.4,98.4,93.7,99.7
